# Measurements published in PubChem BioAssay (NCATS).
# Unmarked numbers belong to inactive results. Records with an inconclusive call do not appear. A call without a number means that no potency is given here. Calls of active or inactive are those of the source. Calls come from the whole dose curve; as a rule, active = well fitted curve in the direction sought with a large enough effect; inconclusive = small, poorly fitted or top-dose-only effect, or another doubt; inactive = no such curve, though single readings can be large; an effect the other way counts as inactive or inconclusive.
# Legend:
# [1] = biological target: Rap guanine nucleotide exchange factor 3 (Homo sapiens) (UniProt O95398); test: Confirmatory qHTS for antagonist of cAMP-regulated guanine nucleotide exchange factor 3 (EPAC1) (AID 1645880); note: nearly all actives have a fitted effect of over 55% in size; note: potency is the fitted concentration of half-maximal effect
# Method in brief: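 Nucleotide exchange uses 100 nM EPAC1, 250 nM RAP1B-BODIPY-GDP and 50 uM GDP, with compounds in a concentration-titration series. After 5 min at room temperature, fluorescence (480 nm ex/540 nm em) is read every 5 min for 30 min. Data are normalized to control ATA and DMSO.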
# [2] = biological target: Rap guanine nucleotide exchange factor 4 (Homo sapiens) (UniProt Q8WZA2); test: Confirmatory qHTS for agonist of cAMP-regulated guanine nucleotide exchange factor 4 (EPAC2) (AID 1645884);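 note: nucleotide exchange releases bodipy-GDP from Rap1 and this lowers its fluorescence; nearly all actives have a fitted effect of over 65% in size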
# [3] = biological target: Rap guanine nucleotide exchange factor 4 (Homo sapiens) (UniProt Q8WZA2); test: Confirmatory qHTS for antagonist of cAMP-regulated guanine nucleotide exchange factor 4 (EPAC2) (AID 1645885); note: nearly all actives have a fitted effect of over 25% in size
# [4] = biological target: Rap guanine nucleotide exchange factor 3 (Homo sapiens) (UniProt O95398); test: Counterscreen qHTS for antagonist of cAMP-regulated guanine nucleotide exchange factor 3 (EPAC1) (AID 1645888);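 note: fluorescence loss as bound BODIPY-GDP is released from Rap1B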
# Method in brief: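 Rap1B–BODIPY-GDP (250 nM) with 50 uM GDP; compounds pin-transferred to 9.74 nM–152 uM final (activator) or from 7.32 nM upwards (inhibitor). Fluorescence Ex/Em 480/540 nm read at 5 and 30 min, then after adding cAMP or buffer, at room temperature.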
# [5] = biological target: Cytochrome P450 3A4 (Homo sapiens) (UniProt P08684); test: qHTS Assay for Inhibitors and Substrates of Cytochrome P450 3A4 (AID 884); note: potency is the fitted concentration of half-maximal effect; nearly all actives have a fitted effect of over 50% in size
# Method in brief: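 20 nM human CYP3A4 with 25 uM Luciferin-PPXE (at KM) in 200 mM KPO4, preincubated 10 min with compound; NADPH regeneration started a 60 min RT reaction. Luciferin detected by luminescence, normalized to 57 uM ketoconazole as full inhibition.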
# [6] = biological target: Cytochrome P450 3A4 (Homo sapiens) (UniProt P08684); test: qHTS Assay for Activators of Cytochrome P450 3A4 (AID 885); note: nearly all actives have a fitted effect of over 65% in size
# Method in brief: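 Quantitative HTS format: compounds preincubated with 20nM human CYP3A4 and Luciferin-PPXE substrate at KM, reaction started by NADPH regeneration, stopped after 60 min, luciferase luminescence read 20 min later.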
# [7] = Confirmation and Secondary Assay for Modulators of Hemoglobin Beta Chain Splicing at IVS2 654 locus (AID 910);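 note: HeLa cells stably carrying EGFP split by mutant beta-globin IVS2-654 intron; potency is the fitted concentration of half-maximal effect; potency of activators that raise GFP signal by restoring correct splicing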
# Method in brief: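 HeLa cells stably expressing EGFP interrupted by β-globin IVS2-654 intron, seeded overnight in Opti-MEM/2% FCS, then treated 2 days at 37 °C. Restored splicing read as total peak GFP intensity per well by laser scanning cytometry (488 nm excitation, 500–520 nm emission); 500 nM antisense PNA as control.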
# [8] = biological target: Ubiquitin carboxyl-terminal hydrolase 1 (Homo sapiens) (UniProt O94782); test: Inhibitors of USP1/UAF1: Pilot qHTS (AID 504865); note: potency is the fitted concentration of half-maximal effect; nearly all actives have a fitted effect of over 35% in size
# Method in brief: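 Kinetic fluorescence assay: 1nM USP1/UAF1, 15 min compound preincubation, then 150nM Ub-Rho; 480/540 nm.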
# [9] = biological target: Rap guanine nucleotide exchange factor 3 (Homo sapiens) (UniProt O95398); test: Confirmatory qHTS for agonist of cAMP-regulated guanine nucleotide exchange factor 3 (EPAC1) (AID 1645881);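 note: EPAC1 catalysed release of BODIPY-GDP from Rap1B seen as fluorescence loss; nearly all actives have a fitted effect of over 75% in size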
# Chain of Rap guanine nucleotide exchange factor 4 (Homo sapiens) (Q8WZA2 whole entry, looked up): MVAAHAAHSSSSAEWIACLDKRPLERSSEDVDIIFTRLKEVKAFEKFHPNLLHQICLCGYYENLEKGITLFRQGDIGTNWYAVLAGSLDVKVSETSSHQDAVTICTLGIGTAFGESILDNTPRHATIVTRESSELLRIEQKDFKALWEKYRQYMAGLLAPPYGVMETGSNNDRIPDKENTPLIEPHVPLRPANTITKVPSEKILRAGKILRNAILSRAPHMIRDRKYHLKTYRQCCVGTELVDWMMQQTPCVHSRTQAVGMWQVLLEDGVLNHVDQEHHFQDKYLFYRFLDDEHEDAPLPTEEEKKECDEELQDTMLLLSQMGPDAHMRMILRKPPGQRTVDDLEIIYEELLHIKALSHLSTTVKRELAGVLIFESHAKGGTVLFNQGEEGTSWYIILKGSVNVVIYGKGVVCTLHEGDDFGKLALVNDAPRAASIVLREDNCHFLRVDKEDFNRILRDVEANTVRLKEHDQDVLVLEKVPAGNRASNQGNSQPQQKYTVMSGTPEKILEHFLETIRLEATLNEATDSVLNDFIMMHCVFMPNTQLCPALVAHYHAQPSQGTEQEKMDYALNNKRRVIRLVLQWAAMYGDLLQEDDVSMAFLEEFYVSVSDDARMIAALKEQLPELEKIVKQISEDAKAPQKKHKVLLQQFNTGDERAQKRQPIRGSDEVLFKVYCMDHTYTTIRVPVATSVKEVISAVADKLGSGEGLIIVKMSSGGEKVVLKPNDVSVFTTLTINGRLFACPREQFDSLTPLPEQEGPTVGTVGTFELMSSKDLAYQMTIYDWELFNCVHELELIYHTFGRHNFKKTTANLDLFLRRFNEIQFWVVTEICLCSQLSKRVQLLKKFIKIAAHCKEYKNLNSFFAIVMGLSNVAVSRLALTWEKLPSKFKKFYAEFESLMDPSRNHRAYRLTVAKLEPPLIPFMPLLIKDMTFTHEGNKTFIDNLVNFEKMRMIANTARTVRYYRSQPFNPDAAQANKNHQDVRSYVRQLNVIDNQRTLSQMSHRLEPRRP
# Chain of Rap guanine nucleotide exchange factor 3 (Homo sapiens) (O95398 whole entry, looked up): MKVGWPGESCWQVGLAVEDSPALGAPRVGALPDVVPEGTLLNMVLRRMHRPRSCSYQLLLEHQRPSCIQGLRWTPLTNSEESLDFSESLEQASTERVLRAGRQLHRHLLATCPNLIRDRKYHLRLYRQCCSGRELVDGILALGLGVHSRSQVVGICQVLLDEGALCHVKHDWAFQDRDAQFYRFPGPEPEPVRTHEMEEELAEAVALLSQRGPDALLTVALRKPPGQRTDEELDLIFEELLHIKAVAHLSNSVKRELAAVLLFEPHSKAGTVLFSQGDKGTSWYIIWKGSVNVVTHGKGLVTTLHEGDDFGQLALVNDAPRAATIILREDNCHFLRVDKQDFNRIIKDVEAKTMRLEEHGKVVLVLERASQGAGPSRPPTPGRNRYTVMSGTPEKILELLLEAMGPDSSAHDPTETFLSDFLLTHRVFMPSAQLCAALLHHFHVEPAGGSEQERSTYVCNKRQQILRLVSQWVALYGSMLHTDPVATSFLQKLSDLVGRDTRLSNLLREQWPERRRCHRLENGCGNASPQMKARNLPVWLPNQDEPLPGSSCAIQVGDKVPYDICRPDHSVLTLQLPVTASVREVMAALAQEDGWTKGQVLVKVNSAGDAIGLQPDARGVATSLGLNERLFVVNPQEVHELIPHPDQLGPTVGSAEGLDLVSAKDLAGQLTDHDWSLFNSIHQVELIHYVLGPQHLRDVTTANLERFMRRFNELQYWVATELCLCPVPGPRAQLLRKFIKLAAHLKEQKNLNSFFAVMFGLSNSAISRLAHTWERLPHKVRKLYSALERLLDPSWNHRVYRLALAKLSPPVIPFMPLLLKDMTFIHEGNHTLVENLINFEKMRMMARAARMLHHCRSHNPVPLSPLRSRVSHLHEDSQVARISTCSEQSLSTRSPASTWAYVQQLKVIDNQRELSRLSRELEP
# Chain of Cytochrome P450 3A4 (Homo sapiens) (P08684 whole entry, looked up): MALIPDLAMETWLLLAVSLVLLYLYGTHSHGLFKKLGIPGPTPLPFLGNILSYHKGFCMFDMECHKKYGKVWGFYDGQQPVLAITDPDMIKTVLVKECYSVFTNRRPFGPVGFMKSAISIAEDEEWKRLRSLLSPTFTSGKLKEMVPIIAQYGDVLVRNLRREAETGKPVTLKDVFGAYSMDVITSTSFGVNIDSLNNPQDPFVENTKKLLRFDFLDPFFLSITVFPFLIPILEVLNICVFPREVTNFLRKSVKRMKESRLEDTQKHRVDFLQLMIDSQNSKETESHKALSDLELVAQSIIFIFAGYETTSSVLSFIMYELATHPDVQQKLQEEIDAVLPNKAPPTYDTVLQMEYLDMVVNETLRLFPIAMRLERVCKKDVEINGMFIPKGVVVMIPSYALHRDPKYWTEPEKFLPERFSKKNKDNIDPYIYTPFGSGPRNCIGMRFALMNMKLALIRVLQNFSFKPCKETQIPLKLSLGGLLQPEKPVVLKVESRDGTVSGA
# Chain of Ubiquitin carboxyl-terminal hydrolase 1 (Homo sapiens) (O94782 whole entry, looked up): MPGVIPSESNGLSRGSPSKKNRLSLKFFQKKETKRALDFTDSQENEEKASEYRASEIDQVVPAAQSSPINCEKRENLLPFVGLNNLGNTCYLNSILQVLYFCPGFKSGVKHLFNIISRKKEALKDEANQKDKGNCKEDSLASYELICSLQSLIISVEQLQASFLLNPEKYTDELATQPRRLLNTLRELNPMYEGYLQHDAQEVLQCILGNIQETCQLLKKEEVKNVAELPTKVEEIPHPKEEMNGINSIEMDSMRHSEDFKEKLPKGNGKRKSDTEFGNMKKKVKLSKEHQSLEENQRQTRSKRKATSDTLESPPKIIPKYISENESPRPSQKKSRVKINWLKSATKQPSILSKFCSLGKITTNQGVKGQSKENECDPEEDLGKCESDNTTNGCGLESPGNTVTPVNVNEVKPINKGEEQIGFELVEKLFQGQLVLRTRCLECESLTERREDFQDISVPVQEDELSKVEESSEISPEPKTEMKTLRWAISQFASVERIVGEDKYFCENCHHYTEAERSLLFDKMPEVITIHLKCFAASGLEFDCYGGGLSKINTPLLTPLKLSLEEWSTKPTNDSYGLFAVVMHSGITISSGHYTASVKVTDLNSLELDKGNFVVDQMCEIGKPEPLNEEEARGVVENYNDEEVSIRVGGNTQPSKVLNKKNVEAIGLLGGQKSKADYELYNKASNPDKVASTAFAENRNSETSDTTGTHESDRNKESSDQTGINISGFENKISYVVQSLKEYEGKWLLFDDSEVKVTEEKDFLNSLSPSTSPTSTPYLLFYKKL
smiles,measurement,setting,value
O=C1CN=C(c2ccccc2)c2cc(Cl)ccc2N1Cc1ccc(Cl)cc1,Potency,[1],inactive
same,Potency,[2],inactive
same,"activity change, negative = inhibition",[3],1.14% [at 12.7 µM]
same,outcome,[4],inactive
CC[C@@]1(O)CC(O)c2c(cc3c(c2O)C(=O)c2c(O)ccc(O)c2C3=O)C1C(=O)OC (some centres undefined),Potency,[5],7.94 µM (active)
same,Potency,[6],inactive
same,Potency,[7],12.6 µM (active)
same,Potency,[8],22.4 µM (active)
same,Potency,[1],inactive
same,Potency,[9],inactive
same,Potency,[2],inactive
same,Potency,[3],inactive
Cc1cccc(N2C(=O)NC(=O)/C(=C\c3cc(C)n(-c4sc5c(c4C#N)CCCC5)c3C)C2=O)c1C,Potency,[1],30.1 µM (active)
same,Potency,[9],inactive
same,Potency,[2],inactive
same,outcome,[4],inactive
CC(C)N1C(=O)/C(=C/C=C/c2ccco2)C(=O)N(Cc2ccco2)C1=O,Potency,[1],inactive
same,activation,[2],"13% [at 17.1 µM, percent relative to cAMP agonist control]"
same,"activity change, negative = inhibition",[3],22.6% [at 12.7 µM]
same,"activity change, negative = inhibition",[4],52.4% [at 30.8 µM]
Cc1cc(=O)oc2cc(OCC(=O)N3CCC(C(=O)O)(c4ccccc4)CC3)ccc12,Potency,[1],75.7 µM (active)
same,Potency,[9],inactive
same,Potency,[2],inactive
same,outcome,[4],inactive
